Records with an inconclusive call do not appear. Where a call stands in place of a potency, no number is given. Activity calls are given as the source filed them. Calls come from the whole dose curve.

Sequence of Acetylcholinesterase (Homo sapiens) (P22303 whole entry, looked up): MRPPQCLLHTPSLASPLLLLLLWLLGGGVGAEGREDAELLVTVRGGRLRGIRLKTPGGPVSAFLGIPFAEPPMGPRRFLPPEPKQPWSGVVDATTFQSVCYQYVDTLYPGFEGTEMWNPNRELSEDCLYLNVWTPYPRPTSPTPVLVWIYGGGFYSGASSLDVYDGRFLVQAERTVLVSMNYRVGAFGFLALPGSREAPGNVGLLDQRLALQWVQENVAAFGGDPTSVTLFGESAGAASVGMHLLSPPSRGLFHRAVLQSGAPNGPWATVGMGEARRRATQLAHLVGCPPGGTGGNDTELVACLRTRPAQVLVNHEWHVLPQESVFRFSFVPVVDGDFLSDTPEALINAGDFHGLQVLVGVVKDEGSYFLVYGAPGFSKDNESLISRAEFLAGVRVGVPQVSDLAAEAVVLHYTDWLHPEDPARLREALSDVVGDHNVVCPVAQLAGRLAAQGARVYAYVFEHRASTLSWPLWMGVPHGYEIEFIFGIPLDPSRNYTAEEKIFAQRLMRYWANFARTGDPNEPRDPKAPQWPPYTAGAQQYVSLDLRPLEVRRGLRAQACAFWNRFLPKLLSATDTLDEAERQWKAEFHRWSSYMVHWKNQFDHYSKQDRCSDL

This assay concerns the target Acetylcholinesterase (Homo sapiens) (UniProt P22303). Put plainly: Acetylcholinesterase (AChE) small molecule antagonists: colormetric cell-based qHTS assay (AID 1347395). Note: nearly all actives have a fitted effect of over 30% in size. Conditions: SH-SY5Y cells AChE activity, colorimetric (Ellman); series mostly up to 115 µM. The source says: National Center for Advancing Translational Sciences [NCATS]
Division of Preclinical Innovation [DPI]
U.S. Environmental Protection Agency [EPA]
National Institutes of Environmental Health Sciences [NIEHS]
National Toxicology Program [NTP]
U.S. Food and Drug Administration [FDA]
Acetylcholinesterase (AChE) is the primary cholinesterase in the body that hydrolyzes a key neurotransmitter, acetylcholine. Inhibition of AChE activity can lead to neurotoxicity. The known inhibitors include organophosphorous pesticides (OP), chemical warfare agents, drugs, and various phytochemicals.
A homogenous cell-based assay using the Amplite Colormetric acetylcholinesterase assay kit (AAT Bioquest, Sunnyvale, CA) was used to evaluate the chemicals in the Tox21 10K library that inhibit AChE activity. The assay uses 5, 5-dithiobis-(2-nitrobenzoic acid) (DTNB) to quantify the thiocholine produced from the hydrolysis of acetylthiocholine by AChE from the SH-SY5Y cells.
Tox21 Assay Protocol Summary:
For the cell-based AChE assay, 2,000 SH-SY5Y cells in 4 uL/well were dispensed into black, clear-bottom 1536-well plates using a Multidrop Combi dispenser (Thermo Scientific, MA). The assay plates were incubated overnight at 37 C to allow cells to attach to the wells, followed by the transfer of 23 nL of compound or DMSO (vehicle control) by a Pintool Station (Wako Automation, CA). The plates were incubated for 30 min at 37 C and 5% CO2, followed by the addition of 4 uL of detection cocktail solution (DTNB, acetylthiocholine) into each well using a Flying Reagent Dispenser (Beckman Coulter, CA) and then 90 min incubation at 37 C.
A general note: In qHTS, concentration-response curves come from the screen itself.
With `NC(=O)NS(=O)(=O)c1ccc(Cl)cc1`, the Potency result is “inactive”.

Regarding `CCCO`, the Potency result is “inactive”.

Consider `FC(F)(F)C(F)(F)C(F)(F)C(F)(F)C(F)(F)C(F)(F)CCI`, for which the Potency entry is “inactive”.

With `CCCCCCCCC(=O)OCC(C)OC(=O)CCCCCCCC` (stereo not given), the Potency entry was “inactive”.

In the case of `CC(C)OC(=O)C(C)N(C(=O)c1ccccc1)c1ccc(F)c(Cl)c1` (stereo not given), the Potency entry was “inactive”.

Turning to `N=C(N=C(N)N)N1CCOCC1`, the Potency result was “inactive”.

In the case of `C=CCN(CC=C)CC=C`, the Potency entry is “inactive”.

`COC(=O)C1=C(C)NC(C)=C(C(=O)O[C@@H]2CCCN(Cc3ccccc3)C2)[C@@H]1c1cccc([N+](=O)[O-])c1`: the Potency result was “inactive”.

On to `Cc1ccc(NC(=O)c2ccc(CN3CCN(C)CC3)cc2)cc1Nc1nccc(-c2cccnc2)n1`, for which the Potency entry was “inactive”.

Turning to `CCCCCC=CCC=CCCCCCCCC(=O)OCC`, the Potency result is “inactive”.

As to `Cc1ccc(N(CC2=NCCN2)c2cccc(O)c2)cc1`, the Potency entry is “inactive”.

Take `C/C=C/C=C/C=O`: the Potency result is “inactive”.

For the compound `COc1ccc2c(c1OC)C(=O)O[C@@H]2[C@H]1c2c(cc3c(c2OC)OCO3)CCN1C`, the Potency result was “inactive”.

`COC(=O)[C@H]1[C@H]2C[C@@H]3c4[nH]c5cc(OC)ccc5c4CCN3C[C@H]2C[C@@H](OC(=O)COc2ccc(OC)cc2)[C@@H]1OC`: the Potency entry is “inactive”.

For the compound `CCCCOC(=O)C(C)O` (stereo not given), the Potency result was “inactive”.

`COC(=O)C(c1ccccc1Cl)N1CCc2sccc2C1` (stereo not given): the Potency entry was “inactive”.

Regarding `CCOc1ccc2ccccc2c1C(=O)N[C@@H]1C(=O)N2[C@@H]1SC(C)(C)[C@@H]2C(=O)O`, the Potency result was “inactive”.

For the compound `Cc1ccc2sc3cccc(C)c3c2c1`, the Potency result was “inactive”.

For `CC(=O)Nc1cccc(N)c1`, the Potency entry was “inactive”.

For the compound `CCN1CCN(C(=O)N[C@@H](C(=O)N[C@@H]2C(=O)N3C(C(=O)O)=C(CSc4nnnn4C)CS[C@H]23)c2ccc(O)cc2)C(=O)C1=O`, the Potency result is “inactive”.

Turning to `O=C1CCCN1CCO`, the Potency entry was “inactive”.

As for `CCC(C)C(=O)OC` (stereo not given), the Potency entry is “inactive”.

As to `CCCC(=O)O[C@]1(C(=O)CCl)[C@@H](C)C[C@H]2[C@@H]3CCC4=CC(=O)C=C[C@]4(C)[C@@]3(F)C(=O)C[C@@]21C`, the Potency entry was “inactive”.

`CNCCCC1c2ccccc2C=Cc2ccccc21`: the result was inactive.

For `Cc1ccc([N+](=O)[O-])cc1Cl`, the Potency result was “inactive”.

`O=C(O)[C@@H]1CSCN1`: the Potency result was “inactive”.

`O=C1C=CCCC1`: the Potency entry is “inactive”.

Consider `C=C(C)c1ccccc1`, for which the Potency entry was “inactive”.

For `N#CCc1ccccc1[N+](=O)[O-]`, the Potency entry was “inactive”.

For the compound `CC[C@H]1O[C@]2(CC[C@@H]1C)C[C@@H]1C[C@@H](C/C=C(\C)C[C@@H](C)/C=C/C=C3\CO[C@@H]4[C@H](O)C(C)=C[C@@H](C(=O)O1)[C@]34O)O2`, the Potency result was “inactive”.

As to `COc1c2occc2c(OC)c2c(=O)cc(C)oc12`, the Potency result is “inactive”.

Regarding `COc1ccc(C(=O)c2ccc(OC)cc2O)c(O)c1`, the Potency entry is “inactive”.

Consider `OCCN1CCN(CCCN2c3ccccc3Sc3ccc(C(F)(F)F)cc32)CC1`, for which the Potency entry is “inactive”.

As for `CCN(CC)CCOCCOC(=O)C1(c2ccccc2)CCCC1`, the Potency result was “inactive”.

For the compound `C/C=C/C=C/COC(=O)C(C)C`, the Potency entry was “inactive”.

For the compound `CCCCCOC(=O)c1ccc(O)cc1`, the Potency entry was “inactive”.

For `CCN(CC)CCOC(=O)C1(c2ccccc2)CCCC1`, the Potency result was “inactive”.

As to `CCCCCCCC/C=C/CCCCCCCC1=NCCN1CCO`, the Potency result was “inactive”.

Turning to `Nc1ccccc1S(=O)(=O)c1ccccc1`, the Potency result was “inactive”.

Turning to `O=C(c1ccccc1)C1CCCCC1`, the Potency result was “inactive”.

Source of the values: PubChem BioAssay (Tox21).
